From PubChem BioAssay (NCI) come the findings set out here.

Several values for one entry are separate records, joined by “and”; a condition that tells them apart may be missing. Equal values may be shown once. The panel holds about 83,000 compounds, 20% with a hit somewhere; the sample as a whole holds those more often.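 Single-concentration screen, 48 h exposure, 96-well plates. Endpoint: percent growth. Below 10 = active.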 Activity calls are given as the source filed them.

The test system of one assay is CAKI-1 renal. Description: NCI-60 one-dose screen, 48 h (100 = growth as untreated, 0 = no growth, -100 = all killed). As to conditions: 10 µM. The protocol:
Growth inhibition of the CAKI-1 human tumor cell line is measured as a screen for anti-cancer activity. Cells are grown in 96 well plates and exposed to the test compound for 48 hours. Compounds are tested at a single concentration, which is 10^-5 M for most compounds. The reported endpoint is percent growth (GI% or GIPRCNT), where numbers from 0 - 100% represent growth inhibition, and numbers from -100% - 0 represent cell death. For example, a value of 40 represents 60% growth inhibition. A value of 0 means no net growth occurred over the course of the experiment. A value of -40 indicates 40% of cells at the beginning of the experiment died by the end of the experiment. A value of -100 means all cells are dead at the end of the experiment.
NCI-60 Human Tumor Cell Lines Screen was performed using the standard one-dose NCI protocol, which is described in more detail at https://dtp.cancer.gov/discovery_development/nci-60/default.htm.
Compounds with GIPRCNT values below 10 were considered active. Activity score was based on GIPRCNT using the following formula: […]
Score is 0 for GIPRCNT values of 100 or above, 50 for GIPRCNT values of 0, and 100 for GIPRCNT values of -100.
As for `S=c1nc[nH]c2nc[nH]c12`, the growth was 7.07% (active). `O=c1ccn2c(n1)OC1CC2OC1COC(c1ccccc1)(c1ccccc1)c1ccccc1` (stereo not given): the growth is 102% (inactive).

The same assay, now with this note: 10 µM unless noted.
For `Nc1nc(-c2ccccn2)cc(-c2cc(-c3ccccn3)nc(N)n2)n1`, the growth was 96.7% (inactive).

Regarding `C(#CCN1CCOCC1)CCCN1CCOCC1`, the growth is 98.1% (inactive) and 94.7% (inactive).

As for `CN(C)C(=S)N(C)C`, the growth was 98.6% (inactive). Still for that read-out and setting: with `S=c1ccc2ccccc2[nH]1` the figure was 96.5% (inactive). Same read-out and setting: the value for `O=C1Cc2ccccc2C(=O)N1` was 77% (inactive); that for `COc1ccc2oc3c(ccc[n+]3C)c(=O)c2c1` was 98.2% (inactive). Turning to `CC1CC(O)CC(C)(C)C1.CC1CC(O)CC(C)(C)C1.CC1CC(O)CC(C)(C)C1.CC1CC(O)CC(C)(C)C1.[Ti]` (stereo not given), the growth is 94.9% (inactive). Take `CCN(CC)C(CC(=O)c1ccccc1)C(=O)c1ccccc1` (stereo not given): the growth is 101% (inactive). Take `Cc1ccc(S(=O)(=O)n2ccnc2)cc1`: the growth was 75.3% (inactive). Turning to `CCOCCC(=O)O`, the growth was 102% (inactive). `CCOC(=O)c1ccncc1`: the growth is 104% (inactive).

Turning to `O=c1[nH]c(=O)c2[nH]c(=O)[nH]c2[nH]1`, the growth was 101% (inactive). On the same count and under the same terms, the value for `OCc1cccc(F)c1` was 34.2% (inactive); that for `CN(C=O)c1ccccc1` was 88.2% (inactive). Still for that read-out and setting: with `O=C(O)C1CSCN1` (stereo not given) the figure was 92.9% (inactive) and 91.4% (inactive); with `CCN(CC)Cc1cc2[nH]c3c4ccc(Cl)cc4ncc3c2cc1OC`, 31.9% (inactive) and 81.3% (inactive); with `O=C1C(=O)c2ccccc2C(O)=C1CC=C(Cl)Cl`, 39.4% (inactive) and 30.8% (inactive).

Consider `CC(=O)Nc1cscc1NC(C)=O`, for which the growth is 73.1% (inactive). On the same count and under the same terms, the value for `CNc1ccc(Cl)cc1S(=O)(=O)c1ccccc1[N+](=O)[O-]` was 84.6% (inactive) and 41.1% (inactive). On to `O=C(N=C1C(=O)C2(CCCCC2)C2(N=C(c3ccccc3)OC2=O)C12CCCCC2)c1ccccc1` (stereo not given), for which the growth is 70.9% (inactive).

As to `O=C(c1ccc(Cl)cc1)C1C(c2ccccc2)C1[N+](=O)[O-]` (stereo not given), the growth was 99.1% (inactive).

For the compound `O=C1C=CC[C@H](/C=C/c2ccccc2)O1`, the growth was 11.4% (inactive) and 2.9% (active). With `NNC(=O)Nc1ccccc1`, the growth is 96.1% (inactive). On to `CC(NC(=O)CCl)c1ccccc1` (stereo not given), for which the growth was 101% (inactive). As to `O=c1[nH]nnc2cc(Cl)ccc12`, the growth is 92.2% (inactive) and 95.8% (inactive).

As to `OCCS`, the growth is 105% (inactive). Still for that read-out and setting: the value for `O=[N+]([O-])c1ccc(N/N=C/C2CCCCCC2)c([N+](=O)[O-])c1` was 74.2% (inactive).

For the compound `Cc1nc2c(=O)[nH]c(=S)[nH]c2[nH]c1=O`, the growth was 94.4% (inactive) and 93.9% (inactive).

With `CCc1ccc(OC(=O)CCl)cc1`, the growth was 101% (inactive). For the compound `COc1ccc(COC=O)cc1`, the growth was 102% (inactive). Regarding `CCNCc1ccccc1`, the growth is 101% (inactive). Same read-out and setting: the value for `Nc1c(Cl)cc2c(c1Br)C(=O)c1ccccc1C2=O` was 82.3% (inactive); that for `CC(=O)Nc1ccc(OC(C)=O)cc1` was 17.8% (inactive) and 98.8% (inactive).

Regarding `CCOC(=N)c1ccc(C(=N)OCC)cc1`, the growth was 99% (inactive). `O=[N+]([O-])c1ccc(NC2CCCCC2)nc1`: the growth is 96.7% (inactive) and 95.7% (inactive). In the case of `CCCCCc1cc[n+](CC(=O)c2ccccc2)cc1`, the growth is 98.7% (inactive).

The same assay, now with this note: 50 µM.
Take `S=c1nc[nH]c2nc[nH]c12`: the growth is 21% (inactive).

Staying with this assay, now noted: 100 µM.
Consider `O=c1ccn2c(n1)OC1CC2OC1COC(c1ccccc1)(c1ccccc1)c1ccccc1` (stereo not given), for which the growth was 65.7% (inactive).
